Hits are enriched below; roughly 4.2% of the tested compounds scored in any of these assays.
Wnt bcat act: activates Wnt/beta-catenin signaling in a reporter cell assay; activator, plate reader; activation, % at 9.35 µM; 1.2% of 300,000 active; in the data active means activation above about 30%, passing the limit was not always enough; inconclusive means no clear call, values can overlap the other calls;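 further: 0% = neutral control wells and 100% = positive control wells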
hgDAF12 agonist: hgDAF-12 agonism, primary luciferase screen; activation, % at 6.8 µM; HEK293 GAL4-hgDAF12 UAS-luciferase reporter, agonist luminescence; normalized to butyrate control; AID 687014; 1.8% of 370,000 active;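 active means activation above a cutoff set at the mean of all screened compounds plus 3 SD, cut at about 10% in these data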;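 further: 0% = DMSO wells and 100% = sodium butyrate wells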
DAX1 inh: DAX1 (NR0B1) inhibition, primary screen; HEK293T StAR-luciferase reporter, SF-1/DAX-1 repression relief; inhibition, % at 6.8 µM; 1.1% of 370,000 active; AID 652010;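 active means inhibition above the mean over all tested compounds plus 3 SD, cut at about 3.6% in these data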;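 further: 0% = DAX-1 cells with DMSO and 100% = cells lacking DAX-1 with DMSO; higher inhibition means more luminescence from relief of DAX-1 repression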
ssDAF12 agonist: activators of S. stercoralis DAF-12 nuclear receptor. 1% of 370,000 active. AID 652126. HEK293 ssDAF-12/GRIP1 lit1-tk-luc reporter, luminescence; % of 3 µM dafachronic acid response. activation, % at 6.8 µM;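 active means activation above the mean over all tested compounds plus 3 SD, cut at about 0.9% in these data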;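 further: 0% = DMSO-only wells and 100% = 3 µM delta7-dafachronic acid wells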
hcDAF12 agonist: activators of H. contortus DAF-12 nuclear receptor; HEK293 hcDAF-12 lit1-tk-luc reporter, luminescence; 0% DMSO, 100% Δ7-dafachronic acid; activation, % at 6.8 µM; 1.4% of 370,000 active; AID 652067;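 active means activation above the mean of all tested compounds plus 3 SD, cut at about 5.5% in these data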;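 further: 100% = response to 3 µM Δ7-dafachronic acid high control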
esBAF inh: SWI/SNF esBAF complex inhibition; AID 602393; mouse ES cells, Bmi1-luciferase knock-in reporter, 24 h; 100% = twice the neutral-well signal; 2% of 350,000 active; reporter increase, % at 12.5 µM; in the data active means activation above about 40%; inconclusive means no clear call, values can overlap the other calls;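 further: 0% = median of the plate's neutral control wells and 100% = double that signal; a rise in the Bmi1 reporter signal indicates esBAF inhibition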
DAX1 inh confirm: NR0B1 (human) inhibition, confirmation; shares compounds with DAX1 inh; 87% of 2,400 active; inhibition, % at 6.8 µM; HEK293T StAR-promoter luciferase reporter, SF-1/DAX-1 repression;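 active means inhibition above the average of every tested compound plus 3 SD, cut at about 3.8% in these data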;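 further: 0% = DAX-1 cells with DMSO and 100% = no DAX-1 control cells with DMSO; active compounds raise luminescence by relieving repression of the StAR reporter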
Target sequence (P51843 whole entry, looked up): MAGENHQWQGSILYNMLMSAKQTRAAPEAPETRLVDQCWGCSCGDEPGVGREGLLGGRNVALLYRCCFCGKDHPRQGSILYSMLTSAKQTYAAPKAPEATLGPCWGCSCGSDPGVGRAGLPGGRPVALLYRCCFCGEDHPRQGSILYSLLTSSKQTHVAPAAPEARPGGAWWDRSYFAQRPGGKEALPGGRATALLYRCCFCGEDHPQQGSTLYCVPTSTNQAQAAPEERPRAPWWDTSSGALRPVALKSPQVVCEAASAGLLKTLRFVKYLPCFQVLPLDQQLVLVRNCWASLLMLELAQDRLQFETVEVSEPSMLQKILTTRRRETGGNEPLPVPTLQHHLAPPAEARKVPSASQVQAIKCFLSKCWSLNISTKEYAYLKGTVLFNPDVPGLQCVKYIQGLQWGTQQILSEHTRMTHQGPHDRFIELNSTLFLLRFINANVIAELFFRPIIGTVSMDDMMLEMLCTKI
SF1 AF2mut Luc: nonselective inhibitor or artifact in SF-1 mutant DAX1 counter-screen. shares compounds with DAX1 inh. HEK293 StAR-luciferase, SF-1 AF2 mutant, luminescence. inhibition, % at 6.8 µM. 78% of 2,400 active. AID 652136;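 active means inhibition above the mean of all tested compounds plus 3 SD, cut at about 3% in these data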;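 further: 0% = DAX-1 transfected cells with DMSO and 100% = cells without DAX-1 with DMSO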
* marks the source's active call; other numbers are inactive results; u = inconclusive; x = no result shown.

SMILES	Wnt bcat act	hgDAF12 agonist	DAX1 inh	ssDAF12 agonist	hcDAF12 agonist	esBAF inh	DAX1 inh confirm	SF1 AF2mut Luc
CC(=O)Nc1nc2cc3c(cc2s1)OCCO3	u	11*	5.8*	1.3*	3	11	12*	6.0*
O=C(COCc1cc(-c2cccs2)on1)NC1CCCCC1	0	0	-1	-1	0	-7	x	x
COCCNC(=O)C[C@H]1CC[C@H]2[C@@H](COC[C@@H](O)CN2S(=O)(=O)c2ccccc2F)O1	x	x	x	x	x	-1	x	x
CCOC(=O)N1CCN(C(=O)c2cc(COc3c(F)cccc3F)on2)CC1	45*	12*	7.8*	1	3	58*	8.9*	5.7*
NS(=O)(=O)c1ccc(CCNC(=O)Cc2ccccc2[N+](=O)[O-])cc1	-9	-3	0	0	3	-6	x	x
CCCN1[C@@H]2c3ccc(/C=C/c4ccccc4)c(=O)n3C[C@@H]2[C@@H](CO)[C@@H]1C(=O)N1CCOCC1	x	x	x	x	x	0	x	x
Cc1ccc(S(=O)(=O)N(C)C[C@H]2OCCCC[C@H](C)Oc3ccc(NC(=O)NC4CCCCC4)cc3C(=O)N([C@H](C)CO)C[C@H]2C)cc1	x	x	x	x	x	-2	x	x
O=C(C[C@@H]1CC[C@@H]2[C@H](COC[C@@H](O)CN2C(=O)c2cnccn2)O1)NCc1ccc(F)cc1	x	x	x	x	x	5	x	x
COc1cc(C(=O)NCCC(=O)NC(C)C)cc(OC)c1OC	0	4	5.3*	-1	-2	x	0	-2
O=C(C[C@@H]1CC[C@H]2[C@@H](COC[C@@H](O)CN2Cc2ccccc2F)O1)NCc1ccccc1F	x	x	x	x	x	-6	x	x
Nc1c(C(=O)Nc2ccc(F)cc2)nnn1-c1cccc(C(F)(F)F)c1	11	-2	0	-1	-1	8	x	x
Cc1nn2cc(-c3cccc(Cl)c3)cnc2c1Br	6	5	2	-1	1	x	x	x
C[C@@H]1CN([C@@H](C)CO)S(=O)(=O)c2ccc(/C=C/c3ccccc3)cc2O[C@H]1CN(C)C(=O)CN1CCOCC1	x	x	x	x	x	2	x	x
O=C(C[C@H]1C=C[C@H](NC(=O)Nc2cccc(F)c2)[C@H](CO)O1)NCC1CCCCC1	x	x	x	x	x	2	x	x
COc1ccccc1-c1nnc2n1N=C(c1ccc3c(c1)OCO3)CS2	x	-3	4.7*	-1	-4	x	11*	-5
Nc1c(C(=O)Nc2ccc3c(c2)OCCO3)nnn1Cc1ccc(Cl)cc1	44*	12*	8.7*	0	5	114*	7.7*	5.2*
Cc1ccc(CNC(=O)Nc2ccc(Cl)cc2)cc1	7	3	5.2*	0	1	23	1	0
C[C@@H]1CN([C@@H](C)CO)C(=O)c2cc(NC(=O)c3ccncc3)ccc2O[C@H]1CN(C)C(=O)Nc1ccc2c(c1)OCO2	x	x	x	x	x	-3	x	x
Cc1nc2ccc(NC(=O)C3=NN(C)C(=O)CC3)cc2s1	13	0	7.5*	-1	1	28	2	3.4*
COc1cccc(NC(=O)NC2CCCCCCC2)c1	13	10	4.8*	0	2	39	5.4*	4.3*
O=C(C[C@H]1CC[C@H](NC(=O)Cc2cccnc2)[C@H](CO)O1)NCc1ccc2c(c1)OCO2	x	x	x	x	x	-5	x	x
COc1cc(SC)ccc1C(=O)Nc1ccc(Cl)cn1	0	12*	5.3*	1	5	-80	-2	-4
C[C@@H](NC(=O)C[C@H]1CC[C@H](NC(=O)CN2CCOCC2)[C@@H](CO)O1)c1ccccc1	x	x	x	x	x	6	x	x
O=C(NCC[C@@H]1CC[C@@H](NS(=O)(=O)c2cccc(F)c2)[C@@H](CO)O1)Nc1cc(F)ccc1F	x	x	x	x	x	7	x	x
CCC(=O)C1CCCN(C(=O)c2ccc3nc(-c4cccc(OC)c4)oc3c2)C1 (configuration not stated)	29	10	7.0*	0	5	-4	8.3*	5.7*
SMILES	Wnt bcat act	hgDAF12 agonist	DAX1 inh	ssDAF12 agonist	hcDAF12 agonist	esBAF inh	DAX1 inh confirm	SF1 AF2mut Luc
CCOc1ccc(N=Cc2ccc3ccccc3c2)cc1	0	-2	1	-1	3	2	x	x
Clc1ccccc1CSc1cnnc2ccccc12	-5	6	5.3*	-1	2	45*	3	1
C[C@H]1CN([C@@H](C)CO)C(=O)c2cc(C#Cc3ccccc3F)cnc2O[C@H]1CN(C)C(=O)Cc1cccnc1	x	x	x	x	x	-7	x	x
O=C(O)c1ccc(N/N=C/c2ccc(-c3ccc(Cl)cc3Cl)o2)cc1	2	0	5.1*	-1	1	x	15*	5.6*
Cc1ccc(NC(=O)Nc2ccc3c(c2)CCC3)cc1	2	7	5.5*	-1	2	x	5.3*	4.6*
CCCN(CCC)c1ncnc2c1cnn2-c1ccc(OC)cc1	x	10	5.3*	0	5	37	14*	3.1*
COc1cc(OC)c2c(-c3cccc(-c4ccc(NC(C)=O)cc4)c3)cc(=O)oc2c1	-1	1	4.8*	-1	0	15	6.3*	-7
O=C(Nc1ccc(F)cc1Cl)c1ccc2c(=O)n3c(nc2c1)CCC3	29	10*	8.8*	0	6.5*	u	8.6*	5.7*
CC(C)NC(=O)Nc1ccc2c(c1)C(=O)N([C@@H](C)CO)C[C@H](C)[C@@H](CN(C)C(=O)Nc1ccc3c(c1)OCO3)OCCCC[C@H](C)O2	x	x	x	x	x	3	x	x
Cn1c(C(=O)NCC2CCCO2)cc2c(=O)[nH]c3ccccc3c21 (configuration not stated)	0	0	0	-1	-2	8	x	x
CCn1cc(Cl)c(C(=O)Nc2ccc3c(c2)OCCO3)n1	-1	13*	6.1*	1	2	x	9.7*	5.5*
COc1cccc(NC(=O)N(C)C[C@@H]2Oc3ncc(C#Cc4ccncc4)cc3C(=O)N([C@@H](C)CO)C[C@@H]2C)c1	x	x	x	x	x	-8	x	x
CCCn1nnc2c(=O)oc3ccccc3c21	x	4	0	0	2	-4	x	x
Cc1cc(NC(=O)c2ccc(C)o2)no1	5	3	0	-1	4	-2	x	x
O=C1CCn2nc(-c3ccc(Cl)cc3)cc2N1	-4	8	5.3*	1.0*	5	48*	6.3*	4.3*
O=C(Nc1ccc(F)cc1)Nc1ccc2c(c1)CCC2	u	7	5.2*	0	0	x	4.2*	3.1*
CC(C)(C)n1cnc2cc(NC(=O)c3cccs3)ccc21	u	10	5.6*	-1	3	35	8.6*	5.9*
